Results filed as inconclusive are left out. A number with no mark means an inactive call. Active and inactive are the calls of the source. Calls come from the whole dose curve; as a rule, active = well fitted cell-killing curve with a large enough effect in the repeat runs; inconclusive = weak or mixed curves, or effect the other way; inactive = flat fitted curve, though single readings scatter.
assay: qHTS RealTime-Glo MT Cell Viability Assay in HEK293 cells - 40 hour (AID 1224874); conditions: RealTime-Glo luminescence; max response: hits give low values; note: nearly all actives have a fitted effect of over 50% in size
Source text: U.S. Tox21 Program National Center for Advancing Translational Sciences [NCATS] NIH Chemical Genomics Center [NCGC] U.S. Environmental Protection Agency [EPA] National Institutes of Environmental Health Sciences [NIEHS] National Toxicology Program [NTP] U.S. Food and Drug Administration [FDA] Tox21 Assay Overview: Measure of cell viability is critical in the cell-base assay. Analysis of cell viability is necessary for the characterization of cell responses to cytotoxic drugs and environmental stress. A RealTime-Glo MT Cell Viability Assay to monitor cell viability in real time of continues cell culture during 40 hours of compound treatment was used to screen Tox21 10K library compounds in Hek293 cells. The RealTime-Glo MT Cell Viability Assay is a nonlytic, homogeneous, bioluminescent method to measure cell viability in real time using a simple, plate-based method. The assay involves adding NanoLuc luciferase and a cell-permeant prosubstrate to cells in culture. Viable cells reduce the proprietary prosubstrate to generate a substrate for NanoLuc luciferase. This substrate diffuses from cells into the surrounding culture medium, where it is rapidly used by the NanoLuc Enzyme to produce a luminescent signal. The signal correlates with the number of viable cells, making the assay well suited for cytotoxicity studies.
Tox21 Assay Protocol Summary: The mixture of Hek293 cell suspension and reagents were dispensed at 600cells/6 ul/well in 1536-well tissue culture treated black solid bottom plates using a Multidrop dispenser. After the assay plates were incubated at a 37 C/5% CO2 incubator for 5 hours, 23 nL of compounds dissolved in DMSO, positive and negative controls was transferred to the assay plate by a pintool work station. The plates were incubated at 37 C for 40 hours. The luminescence intensity were measured at 0h, 8h, 16h, 24h, 32h and 40h time points using ViewLux plate reader during compound treatment.
% is set by controls: 0 for no effect and ±100 for the full control effect; potency is the fitted concentration of half-maximal effect.

SMILES | max response | Potency
O=C(O)/C=C/c1cnc[nH]1 | -5.16% | 
Nc1ccc(C(=O)N2CC3CC(CN(Cc4ccccc4)C3)C2)cc1 | -8.65% | 
NC[C@H]1O[C@H](O[C@H]2[C@H](O)[C@@H](O[C@H]3O[C@H](CO)[C@@H](O)[C@H](N)[C@H]3O)[C@H](N)C[C@@H]2N)[C@H](O)[C@@H](O)[C@@H]1O | 12.1% | 
N=C(N=C(N)N)N1CCOCC1 | 6.38% | 
Cc1ccccn1 | 4.7% | 
O=C(O)c1cccc(N(Cc2cccnc2)c2ccc(OC(F)F)c(OC(F)F)c2)c1 | -2.06% | 
CC(C)=CCCC(C)CC=O (stereo not given) | -1.27% | 
CC(=O)Nc1ccc(/C=N/NC(N)=S)cc1 | 0.836% | 
O=[N+]([O-])c1cc[n+]([O-])cc1 | -21.4% | 
NCc1ccccc1 | 2.09% | 
O=c1c2ccccc2nnn1CCl | 10.3% | 
NC(N)=N/N=C/c1c(Cl)cccc1Cl | -22.8% | 
Cc1ccc(C(C)c2ccc(C)c(C)c2)cc1C | -0.95% | 
CC(C)CCCC(C)CCO (stereo not given) | 14.4% | 
SC1CCCC1 | 8.94% | 
CC(C)(C)c1cc(O)c(C(C)(C)C)cc1O |  | 30.9 µM (active)
CC(=O)/C(C)=C/C1C(C)=CCCC1(C)C (stereo not given) | -10.3% | 
CC(CN)CCCN (stereo not given) | 1.48% | 
CC(=O)[C@@]1(O)CC[C@H]2[C@@H]3C[C@H](C)C4=CC(=O)CC[C@]4(C)[C@H]3CC[C@@]21C |  | 19 µM (active)
CCCCCc1ccc(N)cc1 | -15.3% | 

SMILES | max response | Potency
C[Si](C)O[Si](C)(C)O[Si](C)(C)O[Si](C)C | 7.78% | 
CCCC(=O)OCC | 20% | 
COCCCCCCCCOCCC[Si](C)(O[Si](C)(C)C)O[Si](C)(C)C |  | 2.75 µM (active)
COc1cc(C(C)(C)C)c(O)c(C(C)(C)C)c1 | 1.44% | 
C1=Cc2ccccc2C1 | 6.96% | 
C=C(C)C(=O)OCCN(C)C | 0.256% | 
CCCCOCCOCCOCCOCCO | -11.7% | 
CC(C)c1ccccc1C(C)C | -23.5% | 
C=Cc1c(C)c2cc3[nH]c(cc4nc(cc5nc(cc1[nH]2)C(C)=C5CCC(=O)O)C(CCC(=O)O)=C4C)c(C)c3C=C | -11.2% | 
C1CCC2OC2C1 (stereo not given) | 4.85% | 
CCCC[C@H]1CN(CC2CCOCC2)C(=O)OC12CCN(C1(C)CCN(C(=O)c3c(C)ncnc3C)CC1)CC2 | 0.654% | 
CCOC(=S)SSC(=S)OCC | 1.68% | 
CCCCOC(=O)/C=C\C(=O)OCCCC | -0.0674% | 
Cc1ccc(C(=O)C(C)CN2CCCCC2)cc1 (stereo not given) | 11.5% | 
CC(C)(C)c1ccc(S)cc1 | -0.358% | 
C=CC(=O)OCC(C)OCC(C)OCC(C)OC(=O)C=C (stereo not given) |  | 43.6 µM (active)
Cc1ncsc1CCO | 14.2% | 
CC(=O)N(CC(=O)N(C)C)c1ccccc1 | 1.18% | 
CC[C@H](C)[C@H](N)C(=O)O | -1.16% | 
Cc1c(Cn2ccnc2)c2ccccc2n1CCC(=O)O | 4.63% | 

Source: PubChem BioAssay (Tox21)
